± gives the standard deviation of the averaged measurements.
system: Escherichia coli Nissle 1917; assay: area under OmniLog respiration curve over 48 h (OmniLog units x h); higher = more growth / nutrient utilisation; extreme values may be limits of the assay; conditions: nutrient role: C-Source, carbohydrate; incubation: 48 h, 37 °C
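Wherever DuctApe activity index of respiration/growth curve (0 no growth to 9 maximum) is given: biolog PM4 phosphorus and sulfur plates, tetrazolium violet dye reduction read in the OmniLog every 15 min, kinetic curves scored by DuctApe, each plate run in triplicate.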

| SMILES | area under OmniLog respiration curve |
| --- | --- |
| O=C(CO)[C@@H](O)[C@H](O)[C@H](O)CO[C@H]1O[C@H](CO)[C@@H](O)[C@H](O)[C@H]1O [Palatinose] | 174 ± 160 |
| OC[C@@H](O)[C@@H](O)CO [i-Erythritol] | 4.72 |
| O=C(O)[C@H](O)[C@@H](O)[C@H](O)[C@H](O)CO[C@H]1O[C@H](CO)[C@H](O)[C@H](O)[C@H]1O [Melibionic acid] | 6790 ± 140 |
| OCC1(O)OC[C@@H](O)[C@@H](O)[C@H]1O (stereo partly drawn) [D-Psicose] | 3500 ± 700 |
| CO[C@H]1O[C@H](CO)[C@@H](O)[C@H](O)[C@H]1O [a-Methyl-D-Glucoside] | 4.72 |
| O=C[C@H](O)[C@H](O)[C@@H](O)CO [L-Lyxose] | 2670 ± 880 |
| CO[C@@H]1OC[C@@H](O)[C@H](O)[C@H]1O [b-Methyl-D-Xyloside] | 4.72 |
| OC[C@H]1O[C@@H](O[C@H]2[C@H](O)[C@@H](O)[C@@H](O)O[C@@H]2CO)[C@H](O)[C@@H](O)[C@H]1O [a-D-Lactose] | 7580 ± 630 |
| CC(=O)N[C@@H](CO)[C@@H](O)[C@H](O)[C@H](O)CO [N-Acetyl-D-Glucosaminitol] | 4.72 |
| OCC1OC(O)(CO)C(O)C1O [D-Fructose] | 8740 ± 720 |
| C[C@@H](O)[C@H](O)[C@H](O)[C@@H](O)C=O [D-Fucose] | 21 ± 25 |

same assay, conditions: nutrient role: C-Source, carboxylic acid; incubation: 48 h, 37 °C

| SMILES | area under OmniLog respiration curve |
| --- | --- |
| O=C(O)CC(CC(=O)O)C(=O)O [Tricarballylic acid] | 5.51 ± 1.4 |
| O=C(CO)[C@@H](O)[C@H](O)[C@@H](O)C(=O)O [5-Keto-D-Gluconic acid] | 118 ± 140 |
| O=C(O)/C=C/C(=O)O [Fumaric acid] | 8610 ± 570 |
| O=C1O[C@@H]([C@H](O)CO)[C@H](O)[C@H]1O [D-Galactonic acid-g-Lactone] | 8410 ± 840 |
| O=C(O)CC(O)(CC(=O)O)C(=O)O [Citric acid] | 31.1 ± 32 |
| C=C(CC(=O)O)C(=O)O [Itaconic acid] | 4.72 |
| CC(O)(CC(=O)O)C(=O)O (stereo not drawn) [Citramalic acid] | 4.72 |
| O=CO [Formic acid] | 112 ± 190 |

same assay, conditions: nutrient role: sole nitrogen source (pyruvate carbon); incubation: 48 h, 37 °C

| SMILES | area under OmniLog respiration curve |
| --- | --- |
| NC(=O)NC(N)=O [Biuret] | 3650 ± 1400 |
| NCC(=O)N[C@@H](CCC(N)=O)C(=O)O | 8900 ± 1400 |
| NCCO [Ethanolamine] | 27.4 ± 39 |
| CC(O)C(N)=O (racemic) [DL-Lactamide] | 57 ± 91 |
| N[C@H]1C(O)O[C@H](CO)[C@H](O)[C@@H]1O (stereo partly drawn) [D-Galactosamine] | 11.2 ± 11 |

same assay, conditions: nutrient role: sole phosphorus source (pyruvate carbon); incubation: 48 h, 37 °C

| SMILES | area under OmniLog respiration curve |
| --- | --- |
| Nc1nc2c(ncn2[C@@H]2O[C@H](CO)[C@@H](OP(=O)(O)O)[C@H]2O)c(=O)[nH]1 [Guanosine 3`-Monophosphate] | 9730 ± 510 |
| N[C@@H]1[C@@H](O)[C@H](O)[C@@H](COP(=O)(O)O)O[C@@H]1O [D-Glucosamine-6-Phosphate] | 9120 ± 620 |
| O=C(O)[C@H](O)[C@@H](O)[C@H](O)[C@H](O)COP(=O)(O)O [6-Phospho-Gluconic acid] | 9360 ± 510 |
| N[C@H](COP(=O)(O)O)C(=O)O [O-Phospho-D-Serine] | 9260 ± 670 |

same assay, conditions: nutrient role: sole sulfur source (pyruvate carbon); incubation: 48 h, 37 °C

| SMILES | area under OmniLog respiration curve |
| --- | --- |
| O=S(=O)(O)CCO [2-Hydroxyethane Sulfonic acid] | 7790 ± 450 |
| CSCCC(NC(C)=O)C(=O)O (racemic) [N-Acetyl-D,L-Methionine] | 5080 ± 220 |
| CC(=O)N[C@@H](CS)C(=O)O [N-Acetyl-L-Cysteine] | 55.4 ± 54 |
| C[S+]([O-])CC[C@H](N)C(=O)O (stereo partly drawn) [L-Methionine Sulfoxide] | 5350 ± 130 |
| CCCCS(=O)(=O)O [Butane Sulfonic acid] | 7820 ± 190 |
| N[C@@H](CS(=O)O)C(=O)O [L-Cysteine Sulfinic acid] | 7460 ± 360 |
| NC(N)=S [Thiourea] | 4830 ± 410 |
| NCCS(=O)O [Hypotaurine] | 7620 ± 90 |
| CSC[C@H](N)C(=O)O [S-Methyl-L-Cysteine] | 17.8 ± 23 |

system: Escherichia coli Nissle 1917; assay: DuctApe activity index of respiration/growth curve (0 no growth to 9 maximum) (index 0-9); higher = more growth / nutrient utilisation, active = 3 or more; extreme values may be limits of the assay; conditions: nutrient role: C-Source, carbohydrate; incubation: 48 h, 37 °C

| SMILES | DuctApe activity index |
| --- | --- |
| O=C(CO)[C@@H](O)[C@H](O)[C@H](O)CO[C@H]1O[C@H](CO)[C@@H](O)[C@H](O)[C@H]1O [Palatinose] | 0 (inactive) |
| OC[C@@H](O)[C@@H](O)CO [i-Erythritol] | 0 (inactive) |
| O=C(O)[C@H](O)[C@@H](O)[C@H](O)[C@H](O)CO[C@H]1O[C@H](CO)[C@H](O)[C@H](O)[C@H]1O [Melibionic acid] | 7 (active) |
| OCC1(O)OC[C@@H](O)[C@@H](O)[C@H]1O (stereo partly drawn) [D-Psicose] | 4 (active) |
| CO[C@H]1O[C@H](CO)[C@@H](O)[C@H](O)[C@H]1O [a-Methyl-D-Glucoside] | 0 (inactive) |
| O=C[C@H](O)[C@H](O)[C@@H](O)CO [L-Lyxose] | 4.33 (active) |
| CO[C@@H]1OC[C@@H](O)[C@H](O)[C@H]1O [b-Methyl-D-Xyloside] | 0 (inactive) |
| OC[C@H]1O[C@@H](O[C@H]2[C@H](O)[C@@H](O)[C@@H](O)O[C@@H]2CO)[C@H](O)[C@@H](O)[C@H]1O [a-D-Lactose] | 7.67 (active) |
| CC(=O)N[C@@H](CO)[C@@H](O)[C@H](O)[C@H](O)CO [N-Acetyl-D-Glucosaminitol] | 0 (inactive) |
| OCC1OC(O)(CO)C(O)C1O [D-Fructose] | 8.67 (active) |
| C[C@@H](O)[C@H](O)[C@H](O)[C@@H](O)C=O [D-Fucose] | 0 (inactive) |

Source: the supplement of paper PMC9801561
